Experimental findings from PubChem BioAssay (Tox21) are described below.

Molecules are shown by their SMILES. Inconclusive results are not listed. Entries that show only a call come without a potency. Activity calls are given as the source filed them. Unless noted, calls come from the whole dose curve.

Chain of Beta-2 adrenergic receptor (Homo sapiens) (P07550 whole entry, looked up): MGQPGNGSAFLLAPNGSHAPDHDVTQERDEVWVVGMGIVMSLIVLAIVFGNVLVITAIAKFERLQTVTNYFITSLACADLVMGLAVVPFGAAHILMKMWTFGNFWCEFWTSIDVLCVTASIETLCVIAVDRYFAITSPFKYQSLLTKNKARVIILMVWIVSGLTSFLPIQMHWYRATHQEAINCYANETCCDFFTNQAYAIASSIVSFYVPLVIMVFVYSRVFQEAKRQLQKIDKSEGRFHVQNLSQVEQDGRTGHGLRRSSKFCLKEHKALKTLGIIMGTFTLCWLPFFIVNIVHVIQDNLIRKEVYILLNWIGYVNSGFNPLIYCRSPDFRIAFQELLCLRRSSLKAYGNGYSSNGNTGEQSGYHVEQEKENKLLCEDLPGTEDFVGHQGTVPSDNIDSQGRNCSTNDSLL

System in one assay: not listed separately
As to the kind of experiment: cAMP Responsive Elements (CRE) small molecule antagonists, cell-based qHTS assay (AID 1963591; active = well fitted inhibition curve with a large enough effect in the signal ratio in the repeat runs, not every such curve was filed as active; the % refers to the signal ratio). The following applies: CRE-bla HEK293T, beta-lactamase FRET ratio; series mostly up to 92.4 µM. An outline of the steps:
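Inhibition of NKH477-driven (0.25 uM final) CRE-beta-lactamase signal in HEK293T cells, 3 h compound exposure at 37 °C, detected by FRET substrate fluorescence.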
With `O=C1O[C@H]([C@H](O)CO)C(O)=C1O`, the Potency entry is “inactive”.
Turning to `COC(=O)c1ccc(O)cc1`, the Potency result is “inactive”.
The same measure, in the same setting: for `S=c1nc[nH]c2nc[nH]c12` the value was “inactive”; for `C/C=C/C(=O)N(CC)c1ccccc1C`, “inactive”.
On to `CN(N=O)C(=O)N[C@@H]1[C@@H](O)[C@H](O)[C@@H](CO)O[C@@H]1O`, for which the Potency entry is “inactive”.
Still for that read-out and setting: for `CCCCC1C(=O)N(c2ccccc2)N(c2ccccc2)C1=O` the value was “inactive”; for `CC12CCC(CC1)C(C)(C)O2`, “inactive”; for `OC[C@@H](O)[C@@H](O)[C@H](O)[C@H](O)CO`, “inactive”.
On the same count and under the same terms, for `Cc1ncc([N+](=O)[O-])n1CCO` the value was “inactive”.
`CCCCOC(=O)c1ccc(N)cc1`: the Potency entry was “inactive”.
As for `c1ccc2c(c1)c1cccc3ccc4cccc2c4c31`, the Potency result is “inactive”.
Same read-out and setting: next, `CC(C)=CCC/C(C)=C/CO`: “inactive”; `CN1C(C(=O)Nc2ccccn2)=C(O)c2ccccc2S1(=O)=O`: “inactive”; `Cc1noc(NS(=O)(=O)c2ccc(N)cc2)c1C`: “inactive”.
The same measure, in the same setting: for `Cc1cc(=O)n(-c2ccccc2)n1C` the value was “inactive”; for `CC(C)(Oc1ccc(C2CC2(Cl)Cl)cc1)C(=O)O` (stereo not drawn), “inactive”; for `OC[C@@H](O)[C@@H](O)[C@H](O)[C@@H](O)CO`, “inactive”.
The same measure, in the same setting: for `OC(Cn1cncn1)(Cn1cncn1)c1ccc(F)cc1F` the value was “inactive”; for `OCCO`, “inactive”; for `NS(=O)(=O)c1cc2c(cc1Cl)NCNS2(=O)=O`, “inactive”.
With `O=C(O)Cc1ccccc1Nc1c(Cl)cccc1Cl`, the Potency result was “inactive”.
The same measure, in the same setting: for `CC(C)(C#N)c1cc(Cn2cncn2)cc(C(C)(C)C#N)c1` the value was “inactive”; for `CC[C@H](C)C(=O)O[C@H]1C[C@@H](C)C=C2C=C[C@H](C)[C@H](CC[C@@H]3C[C@@H](O)CC(=O)O3)[C@H]21`, “inactive”; for `Cc1nnc(NS(=O)(=O)c2ccc(N)cc2)s1`, “inactive”.
The same measure, in the same setting: for `NC(=O)c1ccccc1O` the value was “inactive”.
As for `CC(C)Cc1ccc(C(C)C(=O)O)cc1` (stereo not drawn), the Potency entry is “inactive”.
For `CC(C)(Oc1ccc(Cl)cc1)C(=O)O`, the Potency entry was “inactive”.
Still for that read-out and setting: for `NC(=O)c1cccnc1` the value was “inactive”; for `CC(=O)[C@@]1(O)CC[C@H]2[C@@H]3C[C@H](C)C4=CC(=O)C=C[C@]4(C)[C@@]3(F)[C@@H](O)C[C@@]21C`, “inactive”; for `CC(=O)Nc1nnc(S(N)(=O)=O)s1`, “inactive”.
The same measure, in the same setting: next, `NNCCc1ccccc1`: “inactive”; `CCOC(N)=O`: “inactive”.
The same measure, in the same setting: for `CCCCCCc1ccc(O)cc1O` the value was “inactive”.

The target in a further assay is Beta-2 adrenergic receptor (Homo sapiens) (UniProt P07550). As to the kind of experiment: Adrenergic beta2 receptor (ADRB2) small molecule antagonists, cell-based qHTS assay (AID 1963592). Note: nearly all actives have a fitted effect of over 50% in size. To be noted: CHO-ADRB2 cells, isoproterenol-stimulated cAMP HTRF ratio, 0.5 h; series mostly up to 92.4 µM. An outline of the steps:
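Cells (CHO, stable ADRB2 overexpression) incubated 18-20hr at 37C; compounds added from DMSO; agonist mix (1nM isoproterenol, 100uM IBMX, 25uM Ro-20-1724) added; 0.5hr RT; d2-cAMP and anti-cAMP-cryptate added; 1hr RT; 665/615 nm read.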
Take `O=C1O[C@H]([C@H](O)CO)C(O)=C1O`: the Potency entry is “inactive”.
As for `COC(=O)c1ccc(O)cc1`, the Potency entry was “inactive”.
On the same count and under the same terms, next, `S=c1nc[nH]c2nc[nH]c12`: “inactive”; `C[C@]12CCC(=O)C=C1CC[C@@H]1[C@@H]2C(=O)C[C@@]2(C)[C@H]1CC[C@]2(O)C(=O)CO`: “inactive”; `C/C=C/C(=O)N(CC)c1ccccc1C`: “inactive”.
On the same count and under the same terms, for `O=c1c(-c2ccc(O)cc2)coc2cc(O)cc(O)c12` the value was “inactive”; for `CN(N=O)C(=O)N[C@@H]1[C@@H](O)[C@H](O)[C@@H](CO)O[C@@H]1O`, “inactive”; for `CC12CCC(CC1)C(C)(C)O2`, “inactive”.
Take `OC[C@@H](O)[C@@H](O)[C@H](O)[C@H](O)CO`: the Potency entry is “inactive”.
On to `CCCN(CCC)S(=O)(=O)c1ccc(C(=O)O)cc1`, for which the Potency result was “inactive”.
Same read-out and setting: next, `Cc1ncc([N+](=O)[O-])n1CCO`: “inactive”.
On the same count and under the same terms, for `CCCCOC(=O)c1ccc(N)cc1` the value was “inactive”; for `C#C[C@]1(O)CC[C@H]2[C@@H]3CCC4=CC(=O)CC[C@@H]4[C@H]3CC[C@@]21CC`, “inactive”; for `c1ccc2c(c1)c1cccc3ccc4cccc2c4c31`, “inactive”.
On the same count and under the same terms, next, `CC1(C)O[C@@H]2C[C@H]3[C@@H]4C[C@H](F)C5=CC(=O)CC[C@]5(C)[C@H]4[C@@H](O)C[C@]3(C)[C@]2(C(=O)CO)O1`: “inactive”.
In the case of `CC(C)=CCC/C(C)=C/CO`, the Potency result is “inactive”.
The same measure, in the same setting: for `CN1C(C(=O)Nc2ccccn2)=C(O)c2ccccc2S1(=O)=O` the value was “inactive”.
Same read-out and setting: for `Cc1noc(NS(=O)(=O)c2ccc(N)cc2)c1C` the value was “inactive”.
On the same count and under the same terms, for `Cc1cc(=O)n(-c2ccccc2)n1C` the value was “inactive”; for `CC(C)(Oc1ccc(C2CC2(Cl)Cl)cc1)C(=O)O` (stereo not drawn), “inactive”; for `OC[C@@H](O)[C@@H](O)[C@H](O)[C@@H](O)CO`, “inactive”.
Take `NS(=O)(=O)c1cc2c(cc1Cl)NCNS2(=O)=O`: the Potency result is “inactive”.
Regarding `O=C(O)Cc1ccccc1Nc1c(Cl)cccc1Cl`, the Potency entry is “inactive”.
Turning to `CC(C)(C#N)c1cc(Cn2cncn2)cc(C(C)(C)C#N)c1`, the Potency result was “inactive”.
Still for that read-out and setting: for `C[C@]12CC[C@@H]3c4ccc(O)cc4CC[C@H]3[C@@H]1C[C@@H](O)[C@@H]2O` the value was “inactive”; for `Cc1nnc(NS(=O)(=O)c2ccc(N)cc2)s1`, “inactive”; for `NC(=O)c1ccccc1O`, “inactive”.
Same read-out and setting: for `CC(C)Cc1ccc(C(C)C(=O)O)cc1` (stereo not drawn) the value was “inactive”; for `CC(C)(Oc1ccc(Cl)cc1)C(=O)O`, “inactive”.
Same read-out and setting: next, `COc1ccccc1OCC(O)CO` (stereo not drawn): “inactive”; `CC(=O)[C@@]1(O)CC[C@H]2[C@@H]3C[C@H](C)C4=CC(=O)C=C[C@]4(C)[C@@]3(F)[C@@H](O)C[C@@]21C`: “inactive”.
`CC(=O)Nc1nnc(S(N)(=O)=O)s1`: the Potency entry was “inactive”.
Still for that read-out and setting: for `NNCCc1ccccc1` the value was “inactive”; for `CCOC(N)=O`, “inactive”.

The target is the same in a further assay. The assay can be described thus: Adrenergic beta2 receptor (ADRB2) small molecule agonists, cell-based qHTS assay (AID 1963593).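 Note: CHO cells stably overexpressing human ADRB2.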 To be noted: CHO-ADRB2 cells, cAMP HTRF, 30 min; series mostly up to 92.4 µM. In outline:
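CHO cells stably over-expressing ADRB2 were plated overnight at 37C, then dosed with compounds plus a stimulation mix containing 100uM IBMX and 25uM Ro-20-1724 for 0.5hr at room temperature. cAMP was measured by HTRF competition, 1hr.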
Take `COC(=O)c1ccc(O)cc1`: the Potency entry is “inactive”.
The same measure, in the same setting: for `S=c1nc[nH]c2nc[nH]c12` the value was “inactive”; for `C[C@]12CCC(=O)C=C1CC[C@@H]1[C@@H]2C(=O)C[C@@]2(C)[C@H]1CC[C@]2(O)C(=O)CO`, “inactive”.
On the same count and under the same terms, for `CN(N=O)C(=O)N[C@@H]1[C@@H](O)[C@H](O)[C@@H](CO)O[C@@H]1O` the value was “inactive”; for `CCCCC1C(=O)N(c2ccccc2)N(c2ccccc2)C1=O`, “inactive”.
On the same count and under the same terms, next, `CC12CCC(CC1)C(C)(C)O2`: “inactive”; `OC[C@@H](O)[C@@H](O)[C@H](O)[C@H](O)CO`: “inactive”.
Consider `CCCN(CCC)S(=O)(=O)c1ccc(C(=O)O)cc1`, for which the Potency result is “inactive”.
As to `Cc1ncc([N+](=O)[O-])n1CCO`, the Potency result was “inactive”.
In the case of `CCCCOC(=O)c1ccc(N)cc1`, the Potency entry was “inactive”.
The same measure, in the same setting: next, `C#C[C@]1(O)CC[C@H]2[C@@H]3CCC4=CC(=O)CC[C@@H]4[C@H]3CC[C@@]21CC`: “inactive”; `CC(C)=CCC/C(C)=C/CO`: “inactive”; `Cc1noc(NS(=O)(=O)c2ccc(N)cc2)c1C`: “inactive”.
In the case of `Cc1cc(=O)n(-c2ccccc2)n1C`, the Potency entry is “inactive”.
Regarding `CC(C)(Oc1ccc(C2CC2(Cl)Cl)cc1)C(=O)O` (stereo not drawn), the Potency result was “inactive”.
For `OC[C@@H](O)[C@@H](O)[C@H](O)[C@@H](O)CO`, the Potency result is “inactive”.
Still for that read-out and setting: next, `OC(Cn1cncn1)(Cn1cncn1)c1ccc(F)cc1F`: “inactive”; `OCCO`: “inactive”.
The same measure, in the same setting: for `NS(=O)(=O)c1cc2c(cc1Cl)NCNS2(=O)=O` the value was “inactive”; for `O=C(O)Cc1ccccc1Nc1c(Cl)cccc1Cl`, “inactive”; for `CC(C)(C#N)c1cc(Cn2cncn2)cc(C(C)(C)C#N)c1`, “inactive”.
On to `C[C@]12CC[C@@H]3c4ccc(O)cc4CC[C@H]3[C@@H]1C[C@@H](O)[C@@H]2O`, for which the Potency entry is “inactive”.
Still for that read-out and setting: next, `Cc1nnc(NS(=O)(=O)c2ccc(N)cc2)s1`: “inactive”; `NC(=O)c1ccccc1O`: “inactive”; `CC(C)Cc1ccc(C(C)C(=O)O)cc1` (stereo not drawn): “inactive”.
For `CC(C)(Oc1ccc(Cl)cc1)C(=O)O`, the Potency entry was “inactive”.
The same measure, in the same setting: for `COc1ccccc1OCC(O)CO` (stereo not drawn) the value was “inactive”.
On the same count and under the same terms, for `NC(=O)c1cccnc1` the value was “inactive”.
On the same count and under the same terms, for `CC(=O)[C@@]1(O)CC[C@H]2[C@@H]3C[C@H](C)C4=CC(=O)C=C[C@]4(C)[C@@]3(F)[C@@H](O)C[C@@]21C` the value was “inactive”; for `CCOC(N)=O`, “inactive”; for `CCCCCCc1ccc(O)cc1O`, “inactive”.
